SMILES strings stand for the structures. Records with an inconclusive call do not appear. The source made the active and inactive calls. Calls follow the shape of the dose curve; as a rule, active = well fitted activation curve with a large enough effect in the signal ratio in the repeat runs (not every such curve was filed as active); inconclusive = weak or mixed curves; inactive = flat fitted curve, though single readings scatter; the % refers to the signal ratio.
% is scaled to controls: 0 for no effect and ±100 for the full control effect.

The test is described as follows: qHTS assay to identify small molecule agonists of the hypoxia (HIF-1) signaling pathway (AID 1224846). The conditions noted are these: HRE-bla ME-180 cells, beta-lactamase ratio, 17 h; series mostly up to 76.8 µM. From the text:
U.S. Tox21 Program National Center for Advancing Translational Sciences [NCATS] NIH Chemical Genomics Center [NCGC] U.S. Environmental Protection Agency [EPA] National Institutes of Environmental Health Sciences [NIEHS] National Toxicology Program [NTP] U.S. Food and Drug Administration [FDA] Tox21 Assay Overview: Hypoxia-inducible factor-1 (HIF-1) is the major hypoxia-regulated transcription factor that controls cellular responses to low oxygen concentration. HIF-1 is composed of two subunits: hypoxia responsive HIF-1-alpha and constitutively expressed HIF-1-beta, which is also known as aryl hydrocarbon receptor nuclear translocator. During hypoxic conditions, HIF-1-alpha heterodimerizes with HIF-1-beta and translocates into the nucleus where the HIF-1 complex binds to the hypoxia-response element (HRE) and activates expression of target genes such as VEGF (vascular endothelial growth factor). The HIF-1 pathway is essential to normal growth and development, and is involved in the pathophysiology of cancer, inflammation, and ischemia. Using a beta-lactamase reporter-gene under control of the hypoxia response element, a cell-based assay [CellSensor(TM) HRE-bla ME-180 from Life Technologies, Carlsbad, CA] was used to measure hypoxia-induced signaling. Tox21 10K library compounds were measured for their ability to induce the reporter gene activity.
Tox21 Assay Protocol Summary: HRE-bla ME-180 cells were dispensed at 2,000 cells per well in 6 uL of assay medium containing 0.5% dialyzed FBS into black wall/clear-bottom 1536-well plates using a Multidrop Combi (Thermo Scientific, Waltham, MA) dispenser. After the assay plates were incubated at 37C and 5% CO2 for 5 hrs, 23 nL of compounds dissolved in DMSO, positive controls or DMSO only was transferred to each well of the assay plate using a Pintool station (Kalypsys, San Diego, CA). The assay plates were incubated at 37C and 5% CO2 for 17 hrs. One uL of LiveBLAzerTM B/G FRET substrate (CCF4-AM) (Life Technologies) was added to each well using a Flying Reagent Dispenser (Aurora Discovery, San Diego, CA).
Background: qHTS replaces the single test concentration by a dilution series.
For `CC1=CC(C)C(C=O)CC1` (stereo not given), the outcome was inactive.
The same measure, in the same setting: the same measure for `O=C1CCCC(=O)C1`: “inactive”; for `CCCCC/C=C\CCC=O`: “inactive”.
Still for that read-out and setting: with `NC(=O)c1cn(Cc2c(F)cccc2F)nn1` the entry was “inactive”; with `Cn1cc(S(C)=O)c(=O)c2ccc(F)cc21` (stereo not given), “inactive”; with `CC(=O)OCC(CCn1cnc2cnc(N)nc21)COC(C)=O`, “inactive”.
On the same count and under the same terms, with `CC(C)(C)c1nnc(NS(=O)(=O)c2ccccc2)s1` the entry was “inactive”; with `O=C1CCCCCCCCCCCN1`, “inactive”; with `CC(C)(O)C(=O)c1ccccc1`, “inactive”.
Turning to `O=[N+]([O-])c1ccc(F)cc1F`, the outcome was inactive.
As to `CC(C)=CCCC(C)CC(=O)O` (stereo not given), the result was inactive.
Consider `CCC(C)S` (stereo not given), for which the activation is -1.24% [at 2.67 µM] (inactive).
Take `CN(C)CCCNCCCN(C)C`: the result was inactive.
Still for that read-out and setting: the same measure for `NC(=O)Nc1ccccc1`: “inactive”; for `C1OCOCO1`: “inactive”; for `CC(=O)Nc1c(I)cc(I)c(C(=O)O)c1I`: “inactive”.
Still for that read-out and setting: the same measure for `CCCCOCCOCCOCCCC`: “inactive”; for `OC(CCN1CCCCC1)(c1ccccc1)C1CC2C=CC1C2` (stereo not given): “inactive”.
The same measure, in the same setting: the same measure for `CC1(C)CO[C@@H](CC(=O)O)CN1`: “inactive”; for `CC(=O)Nc1ccc(S(N)(=O)=O)cc1`: “inactive”; for `NC(=O)COCCN1CCN(C(c2ccccc2)c2ccc(Cl)cc2)CC1` (stereo not given): “inactive”.
With `C=COCC1CCC(CO)CC1` (stereo not given), the result was inactive.
The same measure, in the same setting: with `Nc1ccccc1S(=O)(=O)O` the entry was “inactive”; with `CCOc1ccc(C(=O)OCCN(CC)CC)cc1`, “inactive”.
Still for that read-out and setting: with `CC(C)c1cc2c(cc1S(=O)(=O)O)[C@@]1(C)CCC[C@@](C)(C(=O)O)[C@@H]1CC2` the entry was “inactive”.
Same read-out and setting: with `C=C(C)C(=O)OCCCCCCCC(C)C` the entry was “inactive”.
Take `NC(=O)c1ccc([N+](=O)[O-])cc1`: the result was inactive.
For `CC(C)(O)C#CC(C)(C)O`, the outcome was inactive.
Regarding `O=C[C@H](O)[C@@H](O)[C@H](O)[C@H](O)CO`, the outcome was inactive.
The same measure, in the same setting: the same measure for `COC(=O)[C@@H](N)Cc1ccc(O)c(O)c1`: “inactive”; for `C=C1CC[C@H]2C[C@@H]1C2(C)C`: “inactive”.
With `Cc1cc2c(cc1S(N)(=O)=O)S(=O)(=O)CCC2`, the outcome was inactive.
On the same count and under the same terms, the same measure for `NC(=O)c1ccc(N)cc1`: “inactive”.
Take `Cc1cccn2c(=O)c(-c3nnn[nH]3)cnc12`: the activation is -0.179% [at 15.8 µM] (inactive).
Take `CCOC(=O)c1cccc(N)c1`: the outcome was inactive.
Consider `C=C(C)CS(=O)(=O)O`, for which the result was inactive.
Still for that read-out and setting: with `Cc1ccc(Cl)cc1Cl` the entry was “inactive”.
Turning to `COC(C)(C)CCCC(C)CC=O` (stereo not given), the outcome was inactive.
On the same count and under the same terms, the same measure for `O=S(O)CO`: “inactive”.
On the same count and under the same terms, the same measure for `Cc1c(NC(C)C)c(=O)n(-c2ccccc2)n1C`: “inactive”.

Source of the values: PubChem BioAssay (Tox21).
